TGFb SMAD3 inh = TGF-b pathway inhibition; hit rate 1.2% among 410,000; Potency, µM (series often up to 46.1 µM), actives largely listed as inhibitors; HepG2 CAGA-GFP TGF-b/SMAD3 reporter, GFP fluorescence, 18 h; TGF-beta stimulated, 500 pg/mL final; further: nearly all actives have a fitted effect of over 65% in size
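HEPG2 CAGA-GFP reporter cells (1000/well, DMEM with 1% FBS) received compounds, then recombinant TGF-beta at 500 pg/mL final for 18 hours at 37 degrees C. Per-cell GFP summed per well was normalised to unstimulated and stimulated DMSO controls before curve fitting.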
Giardia killer = Giardia lamblia killing; hit rate 0.15% among 340,000; activity change, % at 7.66 µM, hits read low; Giardia lamblia trophozoite viability; AID 540267; in the data active means activity change below about -80%; inconclusive means between about -30% and that limit;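 further: parasites exposed to compound for two days anaerobically before the ATP read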
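Giardia lamblia trophozoites (100 cells/well) were incubated with compounds for 48 h at 37 deg C under anaerobic conditions. Viability was read as ATP content by one-step luminescence after 15-30 min at room temperature.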
HepG2 viability = HepG2 cytotoxicity, counter-screen for TGF-b inhibitors; HepG2 CAGA-GFP viability, ATP luminescence, 18 h; hit rate 0.76% among 410,000; Potency, µM (titrated, usually from 46.1 µM), actives largely listed as cytotoxic
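CellTiter-Glo luminescence gave cytotoxicity after 18 hours at 37 degrees C. The cells were HepG2 CAGA-GFP in 1% FBS DMEM, stimulated with 500 pg/mL TGF-beta after compound addition. %Activity was normalised to no-cell wells (complete cell-killing) and DMSO (no toxicity), and curves were fitted and classified.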
HT1080 IDH1KD tx = kills HT-1080 cells with IDH1 knockdown; HT-1080 IDH1 knockdown viability, ATP luminescence, 48 h; Potency, µM (top dose mostly 46.1 µM), usual class: cytotoxic; hit rate 2% among 360,000
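Cytotoxicity counter-line: IDH1KD HT-1080, 48 h, CellTiter-Glo. Curves classed by r2, magnitude and activity.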
HT1080-NT tox = kills 2HG-producing HT-1080-NT fibrosarcoma cells | HT-1080-NT fibrosarcoma viability, CellTiter-Glo ATP luminescence, 48 h | Potency, µM (top dose mostly 46.1 µM), actives largely listed as cytotoxic | hit rate 1.6% among 360,000 | AID 686970;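 further: NT is the 2HG producing partner of a matched IDH1 knockdown line; nearly all actives have a fitted effect of over 55% in size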
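750 cells/well, RPMI + 5% FBS; 2 h settle, compound pin-transfer, 48 h at 37 degrees C. CellTiter-Glo 10 min RT, luminescence. Normalized to DMSO and media-only wells.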
IL-1B inflam inh = inhibitors of inflammasome signaling (IL-1 beta secretion). activity change, % at 57.5 µM. hit rate 4.7% among 360,000. AID 743279. THP-1 LPS/ATP IL-1B secretion, AlphaLISA, 16 h; hits give low values; in the data active means activity change below about -50%; inconclusive means mostly about -30% to -49%
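Secreted IL-1B measured by AlphaLISA bead assay after 16 h compound exposure of THP-1 cells; compounds (final up to 57.5 uM) added 1 h before LPS (250 ng/mL) and ATP (1.25 mM) stimulation; lower signal means less secretion.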
Large screens that a line does not name were inactive. Rows were chosen to be rich in hits. Some 6.5% of all compounds tested hit in one or more screens of this group. Unless noted, the call rests on the fitted dose curve; in most records, active means well fitted curve in the direction sought with a large enough effect; inconclusive means small, poorly fitted or top-dose-only effect, or another doubt; inactive means no such curve, though single readings can be large; an effect the other way counts as inactive or inconclusive.

Cc1cc(N(CCCl)CCCl)ccc1/C=N/NC(=O)c1ccco1	none
C=C(C=O)C[C@@H]1C[C@H](O)C2OC3C[C@]4(C)OC5/C=C\CC6OC7C(CC=CCC6OC5CCCC4OC3CC2O1)OC1CC2OC3CC(=O)OC3C[C@@H](C)C[C@@]2(C)OC1C[C@@H]7C (some centres undefined)	TGFb SMAD3 inh inconclusive, HT1080-NT tox 8.2µM, IL-1B inflam inh -102 (no result: HepG2 viability, HT1080 IDH1KD tx)
CNc1ccc2nc3ccccc3[n+](C)c2c1	HT1080 IDH1KD tx 15µM, HT1080-NT tox 21µM
COC(=O)C1=C(c2cccc(OCc3ccccc3)c2)C[C@@H]2CC[C@H]1N2C(=O)NCCOc1ccccc1Cl	none
COc1ccc(CC(=O)N2C[C@H]3C[C@@H](C2)c2cccc(=O)n2C3)cc1	none
CN1C(=O)C(=Cc2sc(=O)n(-c3ccccc3)c2N(C)C)C(=O)N(C)C1=O	HT1080 IDH1KD tx inconclusive, HT1080-NT tox inconclusive, IL-1B inflam inh -97
CCC(c1nnnn1C(C)(C)C)N1CCC2(CC1)C(=O)NCN2c1ccccc1 (centres undefined)	TGFb SMAD3 inh inconclusive (no result: Giardia killer)
CCCCn1c(=O)c(C(=O)Nc2ncccc2C)c(O)c2ccccc21	HT1080 IDH1KD tx 16µM, HT1080-NT tox 23µM
FC(F)(F)c1cccc(C2NCc3ccccc3-n3cccc32)c1 (centres undefined)	HT1080 IDH1KD tx inconclusive, IL-1B inflam inh -88
Cc1cc(=O)n(-c2ccccc2)n1-c1ccccc1	none
CC(=O)OC(C)(C)/C=C/C(=O)[C@](C)(O)C1[C@H](O)C[C@@]2(C)C3CC=C4C(C[C@H](O)C(=O)C4(C)C)[C@]3(C)C(=O)C[C@]12C (some centres undefined)	TGFb SMAD3 inh inconclusive, HT1080 IDH1KD tx 0.033µM, HT1080-NT tox inconclusive, IL-1B inflam inh -106
CCCCn1c(O)c(/C=N/NC(=O)c2ccncc2)c(=O)[nH]c1=S	none
CC1CCN(C(=O)CCl)CC1	IL-1B inflam inh inconclusive
CC(=O)O[C@H]1[C@H]2O[C@]23[C@@H]2CC[C@]4(O)C[C@@H](O)CC[C@]4(C)C2CC[C@]3(C)[C@H]1c1ccc(=O)oc1 (some centres undefined)	TGFb SMAD3 inh 3.5µM, HT1080 IDH1KD tx 0.015µM, HT1080-NT tox 0.82µM, IL-1B inflam inh inconclusive
COc1ccc(N/N=C/c2c(O)n(-c3ccc(C)c(C)c3)c(=O)[nH]c2=O)cc1	HT1080 IDH1KD tx inconclusive, HT1080-NT tox inconclusive
CCN(CC)CCCOC(=O)C(OC)(c1ccccc1)c1ccccc1	none
CCC(c1nnnn1-c1ccc(OC)cc1)N1CCC2(CC1)C(=O)NCN2c1ccccc1 (centres undefined)	none (no result: Giardia killer)
Nc1c2c(nc3sc4c(c13)CCCC4)CCCC2	TGFb SMAD3 inh inconclusive, HT1080 IDH1KD tx inconclusive, HT1080-NT tox inconclusive, IL-1B inflam inh -88
Cn1c(O)c(/C=N/Nc2ccccc2)c(=O)n(C)c1=O	HT1080 IDH1KD tx 7.3µM, HT1080-NT tox 8.2µM
Clc1ccc2c(c1)C(OC1CN3CCC1CC3)c1ccccc1CS2 (centres undefined)	TGFb SMAD3 inh inconclusive, HT1080 IDH1KD tx inconclusive, IL-1B inflam inh -104
CSCCC(c1nnnn1C1CCCC1)N1CCC(n2c(=O)[nH]c3ccccc32)CC1 (centres undefined)	none (no result: Giardia killer)
O=C(COc1ccc(Cl)cc1)N(c1ccccc1Cl)C1CN2CCC1CC2 (centres undefined)	TGFb SMAD3 inh inconclusive, HT1080 IDH1KD tx 16µM, HT1080-NT tox inconclusive, IL-1B inflam inh -75
N#Cc1ccc2nc(-c3ccc(CN4CCC(n5c(=O)[nH]c6ccccc65)CC4)cc3)c(-c3ccccc3)nc2c1	HT1080 IDH1KD tx inconclusive, HT1080-NT tox inconclusive, IL-1B inflam inh -66 (no result: TGFb SMAD3 inh, Giardia killer, HepG2 viability)
COc1ccc(NC2Oc3cc4c(cc3C(c3cc(OC)c(OC)c(OC)c3)C2C)OCO4)cc1 (centres undefined)	TGFb SMAD3 inh inconclusive, HT1080 IDH1KD tx inconclusive, HT1080-NT tox inconclusive, IL-1B inflam inh -64
Cc1ccc(OC(=O)N(C)C[C@H]2OCc3cnnn3CCCC(=O)N([C@H](C)CO)C[C@@H]2C)cc1	none (no result: Giardia killer)
CC1(C)CC(=O)C=C(NCCN2CCN(C(=O)Cc3ccc(Cl)cc3)CC2)C1	none
